# Active and inactive are the calls of the source.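 The calls were made as follows: active = compounds lowering luciferase light whose fitted half-effect concentration is at most twice the top tested dose; inconclusive = flat curve with 30 to 70% inhibition, or poor fit; inactive = the rest.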
# Test: luciferase signal loss, tTA control fusion, HeLa F-luc tTA cells, dry powder, counter-screen for HIV Env fusion inhibitor project, dose response (AID 687021)
# Conditions: luciferase luminescence counterscreen; series mostly up to 35 µM; activity change, negative = inhibition: at the top concentration
Compound,outcome,"activity change, negative = inhibition"
O=S(=O)(NCc1ccncc1)c1ccc2c(c1)OCCO2,inactive,
CCOc1ccc(OCC)c(S(=O)(=O)NCc2ccncc2)c1,inactive,
COc1ccccc1CCNCc1ccc(OC)c(OCc2ccccc2)c1,inactive,
COc1ccc(-c2cc(C(=O)NNC(=S)NC(=O)c3c(-c4ccccc4)noc3C)[nH]n2)cc1,,-6.56% (inactive)
C[C@H]1CN([C@@H](C)CO)C(=O)c2ccccc2-c2ccccc2CO[C@H]1CN(C)S(=O)(=O)c1ccccc1C#N,,39.5% (inactive)
CC(C)(C)c1ccc(-c2noc(CCC(=O)NCC3CCCO3)n2)cc1 (configuration not stated),,26.6% (inactive)
Clc1ccc2c(c1)C(C1=NCCN1)c1ccccc1CS2 (configuration not stated),inactive,

# From PubChem BioAssay AID687021 (Broad Institute, 2013)
